From PubChem BioAssay
In the library only some 0.92% were active in any assay of this set; here they are far more common.
AGP1-GFP MLPCN: alters AGP1-GFP fluorescence in TOR pathway yeast screen; AID 2066; GFP response vs DMSO, % at 10 µM; 320,000 compounds, 0.02% hits; S. cerevisiae AGP1-GFP multiplex flow cytometry, 3 h; GFP as percent of DMSO wells;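 active means GFP response relative to DMSO above a set limit, near screen average plus 3 SD, cut at about 150% in these data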;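 further: median GFP channel fluorescence of the gated AGP1 strain per well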
LAP4 TOR yeast: alters LAP4-GFP fluorescence in TOR pathway yeast screen; S. cerevisiae LAP4-GFP multiplex, flow cytometry GFP, 3 h; median GFP as percent of DMSO wells; GFP response vs DMSO, % at 10 µM; 320,000 compounds, 0.34% hits;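 active means GFP response vs DMSO above a set limit, about the screen mean plus 3 SD, cut at about 150% in these data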
RPL19A-GFP yeast: alters RPL19A-GFP fluorescence in TOR pathway yeast screen; S. cerevisiae RPL19A-GFP strain, flow cytometry, 3 h; active compounds read low; percent response vs DMSO, % at 10 µM; 330,000 compounds, 0.3% hits; AID 2025;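 active means percent response vs DMSO below 50%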;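 further: median channel GFP fluorescence of the barcoded RPL19A-GFP strain; lower means less RPL19A-GFP as with rapamycin TOR inhibition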
MEP2-GFP yeast: alters MEP2-GFP fluorescence in TOR pathway yeast screen; S. cerevisiae MEP2-GFP strain, flow cytometry GFP, 3 h; 100% = DMSO control level; GFP response vs DMSO, % at 10 µM; 330,000 compounds, 0.51% hits; AID 2016;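 active means GFP response versus DMSO above a set limit, roughly screen mean plus 3 SD, cut at about 180% in these data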;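 further: median GFP fluorescence of the barcode-gated MEP2-GFP cells per well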
CIT2 TOR yeast: alters CIT2-GFP fluorescence in TOR pathway yeast screen | 320,000 compounds, 0.065% hits | AID 2029 | GFP response vs DMSO, % at 10 µM | S. cerevisiae CIT2-GFP strain, flow cytometry, 3 h; 100 means same as DMSO wells;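 active means GFP response relative to DMSO above a set limit, near the screen mean plus 3 SD, cut at about 150% in these data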;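 further: ratio of well median GFP fluorescence to mean of DMSO wells on the plate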
LAP4 cherry2: second confirmation of modulators of TOR reporter LAP4-GFP in yeast; shares compounds with LAP4 TOR yeast; GFP response vs DMSO, % at 10 µM; AID 2621; S. cerevisiae LAP4-GFP strain, flow cytometry GFP, 3 h; 590 compounds, 20% hits;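 active means GFP signal as percent of the solvent control above about 150%, meaning raised reporter expression, limit read from the data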
MEP2 cherry2: reconfirmed MEP2-GFP TOR pathway modulator in yeast. shares compounds with LAP4 TOR yeast. S. cerevisiae MEP2-GFP strain, flow cytometry GFP, 3 h. GFP response vs DMSO, % at 10 µM. 590 compounds, 10% hits. AID 2622;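 active means GFP signal above 150% of the solvent control wells, that is a rise of more than half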;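 further: median channel GFP fluorescence of all gated yeast cells per well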
RPL19A GFP CP2: reconfirmed modulator of RPL19A-GFP TOR reporter in yeast; shares compounds with LAP4 TOR yeast; S. cerevisiae RPL19A-GFP strain, flow cytometry GFP, 3 h; active compounds read low; 100% means same as DMSO wells; GFP response vs DMSO, % at 10 µM; 590 compounds, 3% hits; AID 2623;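 active means under 65% GFP response relative to DMSO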;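 further: median GFP channel fluorescence per well over the all cells gate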
CIT2 GFP CP2: yeast CIT2-GFP TOR reporter modulation, second cherry pick; shares compounds with LAP4 TOR yeast; S. cerevisiae CIT2-GFP strain, flow cytometry GFP, 3 h; DMSO control wells read 100%; GFP response vs DMSO, % at 10 µM; 590 compounds, 8% hits; AID 2624;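 active means GFP response vs DMSO above about 150%, limit read from the data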;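 further: median green fluorescence per well over all gated yeast cells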
AGP1-GFP pick2: yeast AGP1-GFP TOR reporter modulation, second cherry pick; 590 tested, under 10 active; shares compounds with LAP4 TOR yeast; percent response vs DMSO, % at 10 µM; S. cerevisiae AGP1-GFP strain, flow cytometry GFP, 3 h;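 active means over 150 percent of DMSO response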;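 further: median GFP channel fluorescence over all cells without mother daughter split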
Yeast autofluor: compound is autofluorescent in yeast s288c cells | shares compounds with LAP4 TOR yeast | S. cerevisiae s288c, 520 nm autofluorescence, flow cytometry, 3 h; active compounds read high; zero means same as solvent-only cells | fluorescence change (kMESF span) at 33 µM | 610 tested, under 10 active | AID 2757;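 active means fluorescence span over the dose series, or activity score, above about 33, limit read from the data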
Numbers stand for hits.

`O=C(Oc1c(Cl)cc(Cl)c2cccnc12)c1cccs1` gave AGP1-GFP MLPCN inactive, LAP4 TOR yeast 221.8, RPL19A-GFP yeast inactive, MEP2-GFP yeast inactive, CIT2 TOR yeast inactive, LAP4 cherry2 201.4, MEP2 cherry2 inactive, RPL19A GFP CP2 inactive, CIT2 GFP CP2 inactive, AGP1-GFP pick2 inactive and Yeast autofluor inactive.
For Oc1c(Br)cc(Br)cc1C=NCc1ccc(F)cc1 the results were AGP1-GFP MLPCN inactive, LAP4 TOR yeast inactive, RPL19A-GFP yeast inactive, MEP2-GFP yeast inactive and CIT2 TOR yeast inactive.
CCN(c1ccccc1)S(=O)(=O)c1ccc(OC)c(NC(=O)c2cc(F)c(F)c(F)c2F)c1 was read as AGP1-GFP MLPCN inactive, LAP4 TOR yeast 177, RPL19A-GFP yeast inactive, MEP2-GFP yeast inactive, CIT2 TOR yeast inactive, LAP4 cherry2 inactive, MEP2 cherry2 inactive, RPL19A GFP CP2 inactive, CIT2 GFP CP2 inactive and AGP1-GFP pick2 inactive.
`O=C(NC(=S)NNC(=O)c1ccc(Cl)cc1Cl)c1cccnc1` gave AGP1-GFP MLPCN inactive, LAP4 TOR yeast inactive, RPL19A-GFP yeast inactive, MEP2-GFP yeast 184.1, CIT2 TOR yeast inactive and Yeast autofluor inactive.
Cc1ccc2c(c1)/C(=N/OS(=O)(=O)c1ccccc1)CCS2 was read as AGP1-GFP MLPCN inactive, LAP4 TOR yeast inactive, RPL19A-GFP yeast inactive, MEP2-GFP yeast inactive and CIT2 TOR yeast inactive.
Screening COc1ccc(C(=O)OCC(=O)NC2CCCC2)c(OC)c1 returned AGP1-GFP MLPCN inactive, LAP4 TOR yeast inactive, RPL19A-GFP yeast inactive, MEP2-GFP yeast inactive and CIT2 TOR yeast inactive.
Screening O=C(/C=C/c1cc(Br)ccc1O)c1ccco1 returned AGP1-GFP MLPCN inactive, LAP4 TOR yeast 196.4, RPL19A-GFP yeast inactive, MEP2-GFP yeast inactive, CIT2 TOR yeast inactive and Yeast autofluor inactive.
Screening Cc1cc(C)cc(NC(=O)CN2CCc3cc4c(cc3C2C)OCCCO4)c1 (stereo unspecified) returned AGP1-GFP MLPCN inactive, LAP4 TOR yeast inactive, RPL19A-GFP yeast inactive, MEP2-GFP yeast 193, CIT2 TOR yeast inactive, LAP4 cherry2 inactive, MEP2 cherry2 inactive, RPL19A GFP CP2 inactive, CIT2 GFP CP2 inactive and AGP1-GFP pick2 inactive.
For O=C(O)c1ccc(NCc2cccc(Br)c2)cc1 the results were AGP1-GFP MLPCN inactive, LAP4 TOR yeast 158.7, RPL19A-GFP yeast inactive, MEP2-GFP yeast inactive, CIT2 TOR yeast inactive, LAP4 cherry2 inactive, MEP2 cherry2 inactive, RPL19A GFP CP2 inactive, CIT2 GFP CP2 inactive and AGP1-GFP pick2 inactive.
Screening O=C(c1ccc(O)cc1)c1ccc(O)cc1O returned AGP1-GFP MLPCN inactive, LAP4 TOR yeast inactive, RPL19A-GFP yeast inactive, MEP2-GFP yeast inactive and CIT2 TOR yeast inactive.
Screening O=C(O)c1ccc(COc2ccccc2C=C2C(=O)c3ccccc3C2=O)cc1 returned AGP1-GFP MLPCN inactive, LAP4 TOR yeast inactive, RPL19A-GFP yeast inactive, MEP2-GFP yeast inactive, CIT2 TOR yeast inactive, LAP4 cherry2 inactive, MEP2 cherry2 inactive, RPL19A GFP CP2 inactive, CIT2 GFP CP2 inactive, AGP1-GFP pick2 inactive and Yeast autofluor inactive.
Screening CC(=O)Oc1cccc(N2C(=O)c3cccc4c([N+](=O)[O-])ccc(c34)C2=O)c1 returned AGP1-GFP MLPCN inactive, LAP4 TOR yeast 177.7, RPL19A-GFP yeast inactive, MEP2-GFP yeast 227.3, CIT2 TOR yeast inactive, LAP4 cherry2 177.3, MEP2 cherry2 281.2, RPL19A GFP CP2 inactive, CIT2 GFP CP2 225.3, AGP1-GFP pick2 inactive and Yeast autofluor inactive.
Screening O=C1C(Cl)=C(NCCc2ccccc2)C(=O)N1CCc1ccccc1 returned AGP1-GFP MLPCN inactive, LAP4 TOR yeast inactive, RPL19A-GFP yeast inactive, MEP2-GFP yeast inactive, CIT2 TOR yeast inactive and Yeast autofluor inactive.
Screening CN1C(=O)/C(=N\OC(=O)c2cccc3ccccc23)c2ccccc21 returned AGP1-GFP MLPCN inactive, LAP4 TOR yeast 207, RPL19A-GFP yeast inactive, MEP2-GFP yeast inactive, CIT2 TOR yeast inactive and Yeast autofluor inactive.
For Cc1ccccc1NS(=O)(=O)c1ccc(C(=O)NCCCN2CCCC2=O)cc1 the results were AGP1-GFP MLPCN inactive, LAP4 TOR yeast inactive, RPL19A-GFP yeast inactive, MEP2-GFP yeast inactive and CIT2 TOR yeast inactive.
Screening COc1cc(/C=C/C(=O)N2CCN(C)CC2)cc(S(=O)(=O)N2CCc3ccccc32)c1OC returned AGP1-GFP MLPCN inactive, LAP4 TOR yeast inactive, RPL19A-GFP yeast inactive, MEP2-GFP yeast inactive, CIT2 TOR yeast inactive, LAP4 cherry2 inactive, MEP2 cherry2 inactive, RPL19A GFP CP2 inactive, CIT2 GFP CP2 inactive and AGP1-GFP pick2 inactive.
For O=[N+]([O-])c1ccc(CSc2nc3ccccc3[nH]2)cc1 the results were AGP1-GFP MLPCN inactive, LAP4 TOR yeast inactive, RPL19A-GFP yeast inactive, MEP2-GFP yeast inactive and CIT2 TOR yeast inactive.
`Cc1cccnc1Nc1nc(-c2ccccc2)cs1` gave AGP1-GFP MLPCN inactive, LAP4 TOR yeast inactive, RPL19A-GFP yeast inactive, MEP2-GFP yeast inactive and CIT2 TOR yeast inactive.
`O=C(Nc1c(F)cccc1F)C1CCN(C(=O)c2cccs2)CC1` gave AGP1-GFP MLPCN inactive, LAP4 TOR yeast inactive, RPL19A-GFP yeast inactive, MEP2-GFP yeast inactive and CIT2 TOR yeast inactive.
Cc1nc(N2CCN(S(=O)(=O)c3ccccc3C#N)CC2)c2c(-c3cccs3)csc2n1 was read as AGP1-GFP MLPCN inactive, LAP4 TOR yeast inactive, RPL19A-GFP yeast inactive, MEP2-GFP yeast inactive and CIT2 TOR yeast inactive.
O=C(Nc1cccc(F)c1)c1ccc(-c2ccccc2Cl)o1 was read as AGP1-GFP MLPCN inactive, LAP4 TOR yeast inactive, RPL19A-GFP yeast inactive, MEP2-GFP yeast inactive and CIT2 TOR yeast inactive.
Screening Cc1ccc(N2C(=O)C(Cl)=C(Nc3c(C)n(C)n(-c4ccccc4)c3=O)C2=O)cc1 returned AGP1-GFP MLPCN inactive, LAP4 TOR yeast inactive, RPL19A-GFP yeast inactive, MEP2-GFP yeast inactive, CIT2 TOR yeast inactive and Yeast autofluor inactive.
